# Test results published in PubChem BioAssay (NCATS).
# Records with an inconclusive call do not appear. Entries that show only a call come without a potency. A number with no mark means an inactive call. Activity calls are given as the source filed them. The call rests on the fitted dose curve; in most records, active means well fitted curve in the direction sought with a large enough effect; inconclusive means small, poorly fitted or top-dose-only effect, or another doubt; inactive means no such curve, though single readings can be large; an effect the other way counts as inactive or inconclusive.
# Legend:
# MCC-13 = assay: qHTS assay to identify novel small-molecules to repurpose for Merkel cell carcinoma treatment (AID 1296009); conditions: MCC and control cell lines, CellTiter-Glo viability, 72 h; series mostly up to 46 µM; further: nearly all actives have a fitted effect of over 60% in size
# Summary of the method: (§1)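 Luminescence from CellTiter-Glo, read 10 min after addition at room temperature, reported viability following a 72 hr, 37 degree celsius treatment with NPC or MIPE compounds in titration; values normalized to plate controls.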
# MCC-26 = assay: as above; conditions: MCC and control cell lines, CellTiter-Glo viability, 72 h; series mostly up to 46 µM
# Summary of the method: as §1
# MKL-1 = assay: as above; conditions: MCC and control cell lines, CellTiter-Glo viability, 72 h; series mostly up to 46 µM
# Summary of the method: as §1
# MKL-2 = assay: as above; conditions: MCC and control cell lines, CellTiter-Glo viability, 72 h; series mostly up to 46 µM
# Summary of the method: as §1
# NIH3T3 = assay: as above; conditions: MCC and control cell lines, CellTiter-Glo viability, 72 h; at 44.8 µM (top of the series) unless noted
# Summary of the method: as §1
# UISO = assay: as above; conditions: MCC and control cell lines, CellTiter-Glo viability, 72 h; series mostly up to 46 µM
# Summary of the method: as §1
# WaGa = assay: as above; conditions: MCC and control cell lines, CellTiter-Glo viability, 72 h; series mostly up to 46 µM
# Summary of the method: as §1
# C33A = assay: Primary qHTS to identify gynecologic anti-cancer compounds using libraries of approved drugs and bioactive compounds (AID 1345084); conditions: Gynecologic cancer cell panel viability, ATPlite luminescence, 48 h; series mostly up to 57.5 µM; further: nearly all actives have a fitted effect of over 55% in size
# Summary of the method: (§2)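 Cells, 1,000 per well, plated 16 h, then exposed 48 h at 37 C to compounds. Viability by ATPlite luminescence after 15 min at room temperature.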
# CASKI = assay: as above; conditions: Gynecologic cancer cell panel viability, ATPlite luminescence, 48 h; series mostly up to 57.5 µM
# Summary of the method: as §2
# Es-2 = assay: as above; conditions: Gynecologic cancer cell panel viability, ATPlite luminescence, 48 h; series mostly up to 57.5 µM
# Summary of the method: as §2
# HeLa = assay: as above; conditions: Gynecologic cancer cell panel viability, ATPlite luminescence, 48 h; series mostly up to 57.5 µM
# Summary of the method: as §2
# Hek293T = assay: as above; conditions: Gynecologic cancer cell panel viability, ATPlite luminescence, 48 h, control line for the selectivity index; series mostly up to 57.5 µM
# Summary of the method: as §2
# JEG-3 = assay: as above; conditions: Gynecologic cancer cell panel viability, ATPlite luminescence, 48 h; series mostly up to 57.5 µM
# Summary of the method: as §2
# OV90 = assay: as above; conditions: Gynecologic cancer cell panel viability, ATPlite luminescence, 48 h; series mostly up to 57.5 µM
# Summary of the method: as §2
# PA-1 = assay: as above; conditions: Gynecologic cancer cell panel viability, ATPlite luminescence, 48 h; series mostly up to 57.5 µM
# Summary of the method: as §2
# SKOV3 = assay: as above; conditions: Gynecologic cancer cell panel viability, ATPlite luminescence, 48 h; series mostly up to 57.5 µM
# Summary of the method: as §2
# Tov-21-G = assay: as above; conditions: Gynecologic cancer cell panel viability, ATPlite luminescence, 48 h; series mostly up to 57.5 µM
# Summary of the method: as §2
# Tov112D = assay: as above; conditions: Gynecologic cancer cell panel viability, ATPlite luminescence, 48 h; series mostly up to 57.5 µM
# Summary of the method: as §2
# [1] = Drug repurposing screens with cells derived from glioblastoma tumor samples (AID 1345199); conditions: GBM patient neurospheres viability, ATP luminescence, 48 h; further: nearly all actives have a fitted effect of over 40% in size; further: potency means the concentration at half of the fitted maximal effect
# Summary of the method: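 Primary testing used CD133+ neurospheres from four GBM patients, seven concentrations, 48 h exposure and ATP-based viability; confirmation added three slower-growing patient lines.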
# CAOV3 = assay: Primary qHTS to identify gynecologic anti-cancer compounds using libraries of approved drugs and bioactive compounds (AID 1345084); conditions: Gynecologic cancer cell panel viability, ATPlite luminescence, 48 h; series mostly up to 57.5 µM; further: nearly all actives have a fitted effect of over 55% in size
# Summary of the method: as §2
# [2] = at 45.9 µM (top of the series), tumour line B
# [3] = at 45.9 µM (top of the series), tumour line D
# [4] = at 46.1 µM (top of the series), tumour line C
# [5] = at 20 µM (top of the series), tumour line C
# [6] = at 21.2 µM (top of the series), tumour line B
# [7] = at 21.2 µM (top of the series), tumour line D
compound,measurement,setting,value
O=C(OOC(=O)c1ccccc1)c1ccccc1,outcome,MCC-13,inactive
same,outcome,MCC-26,inactive
same,outcome,MKL-1,inactive
same,outcome,MKL-2,inactive
same,outcome,NIH3T3,inactive
same,outcome,UISO,inactive
same,outcome,WaGa,inactive
same,outcome,C33A,inactive
same,outcome,CASKI,inactive
same,outcome,Es-2,inactive
same,outcome,HeLa,inactive
same,outcome,Hek293T,inactive
same,outcome,JEG-3,inactive
same,Potency,OV90,inactive
same,outcome,PA-1,inactive
same,outcome,SKOV3,inactive
same,outcome,Tov-21-G,inactive
same,outcome,Tov112D,inactive
same,"activity, negative = cell killing",[1]; [2],-7.59%
same,"activity, negative = cell killing",[1]; [3],-7.12%
same,"activity, negative = cell killing",[1]; [4],-4.84%
CC(C)(C)NCC(O)COc1cccc2c1CCC(=O)N2 (stereo not given),outcome,MCC-13,inactive
same,outcome,MCC-26,inactive
same,outcome,MKL-1,inactive
same,outcome,MKL-2,inactive
same,outcome,UISO,inactive
same,outcome,WaGa,inactive
same,outcome,C33A,inactive
same,outcome,CAOV3,inactive
same,outcome,CASKI,inactive
same,outcome,Es-2,inactive
same,outcome,HeLa,inactive
same,outcome,Hek293T,inactive
same,outcome,JEG-3,inactive
same,Potency,OV90,inactive
same,outcome,PA-1,inactive
same,outcome,SKOV3,inactive
same,outcome,Tov-21-G,inactive
same,outcome,Tov112D,inactive
same,"activity, negative = cell killing",[1]; [5],-4.91%
same,"activity, negative = cell killing",[1]; [6],-10.6%
same,"activity, negative = cell killing",[1]; [7],12.4%
COC(=O)c1ccc(O)cc1,outcome,MCC-13,inactive
same,outcome,MCC-26,inactive
same,outcome,MKL-1,inactive
same,outcome,MKL-2,inactive
same,outcome,NIH3T3,inactive
same,outcome,UISO,inactive
same,outcome,WaGa,inactive
same,outcome,C33A,inactive
same,outcome,CASKI,inactive
same,outcome,Es-2,inactive
same,outcome,HeLa,inactive
same,outcome,Hek293T,inactive
same,outcome,JEG-3,inactive
same,Potency,OV90,inactive
same,outcome,PA-1,inactive
same,outcome,SKOV3,inactive
same,outcome,Tov-21-G,inactive
same,outcome,Tov112D,inactive
same,"activity, negative = cell killing",[1]; [2],-4.62%
same,"activity, negative = cell killing",[1]; [3],-7.84%
same,"activity, negative = cell killing",[1]; [4],-1.97%
O=C(O)Cc1ccc(CCNS(=O)(=O)c2ccc(Cl)cc2)cc1,outcome,MCC-13,inactive
same,outcome,MCC-26,inactive
same,outcome,MKL-1,inactive
same,outcome,MKL-2,inactive
same,outcome,UISO,inactive
same,outcome,WaGa,inactive
same,outcome,C33A,inactive
same,outcome,CAOV3,inactive
same,outcome,CASKI,inactive
same,outcome,Es-2,inactive
same,outcome,HeLa,inactive
same,outcome,Hek293T,inactive
same,outcome,JEG-3,inactive
same,Potency,OV90,inactive
same,outcome,PA-1,inactive
same,outcome,SKOV3,inactive
same,outcome,Tov-21-G,inactive
same,outcome,Tov112D,inactive
same,"activity, negative = cell killing",[1]; [2],-9.63%
same,"activity, negative = cell killing",[1]; [3],-6.01%
O=C1c2cccc(O)c2C(=O)c2c(O)cccc21,outcome,MCC-13,inactive
same,outcome,MCC-26,inactive
same,outcome,MKL-1,inactive
same,outcome,MKL-2,inactive
same,outcome,UISO,inactive
same,outcome,WaGa,inactive
same,outcome,C33A,inactive
same,outcome,CAOV3,inactive
same,outcome,CASKI,inactive
same,outcome,Es-2,inactive
same,outcome,HeLa,inactive
same,outcome,Hek293T,inactive
same,outcome,JEG-3,inactive
same,Potency,OV90,inactive
same,outcome,PA-1,inactive
same,outcome,SKOV3,inactive
same,outcome,Tov-21-G,inactive
same,outcome,Tov112D,inactive
same,"activity, negative = cell killing",[1]; [4],-4.97%
same,Potency,[1]; tumour line A,11.2 µM (active)
CC(=O)SC[C@@H](Cc1ccccc1)C(=O)NCC(=O)OCc1ccccc1,outcome,MCC-13,inactive
same,outcome,MCC-26,inactive
same,outcome,MKL-1,inactive
same,outcome,MKL-2,inactive
same,outcome,UISO,inactive
same,outcome,WaGa,inactive
same,outcome,C33A,inactive
same,outcome,CAOV3,inactive
same,outcome,CASKI,inactive
same,outcome,Es-2,inactive
same,outcome,HeLa,inactive
same,outcome,Hek293T,inactive
same,outcome,JEG-3,inactive
same,Potency,OV90,inactive
same,outcome,PA-1,inactive
same,outcome,SKOV3,inactive
same,outcome,Tov-21-G,inactive
same,outcome,Tov112D,inactive
same,"activity, negative = cell killing",[1]; [5],2.42%
same,"activity, negative = cell killing",[1]; [6],-12.3%
same,"activity, negative = cell killing",[1]; [7],-8.77%
OC(CCN1CCCC1)(c1ccccc1)C1CCCCC1 (stereo not given),outcome,MCC-13,inactive
same,outcome,MCC-26,inactive
same,outcome,MKL-1,inactive
same,outcome,MKL-2,inactive
same,outcome,NIH3T3,inactive
same,outcome,UISO,inactive
same,outcome,WaGa,inactive
same,outcome,C33A,inactive
same,outcome,CAOV3,inactive
same,outcome,CASKI,inactive
same,outcome,Es-2,inactive
same,outcome,HeLa,inactive
same,outcome,Hek293T,inactive
same,outcome,JEG-3,inactive
same,outcome,PA-1,inactive
same,outcome,SKOV3,inactive
same,outcome,Tov-21-G,inactive
same,outcome,Tov112D,inactive
same,"activity, negative = cell killing",[1]; [5],3.06%
same,"activity, negative = cell killing",[1]; [6],-6.65%
same,"activity, negative = cell killing",[1]; [7],-11.6%
O=C(O)Cc1cn(-c2ccccc2)nc1-c1ccc(Cl)cc1,outcome,MCC-13,inactive
same,outcome,MCC-26,inactive
same,outcome,MKL-1,inactive
same,outcome,MKL-2,inactive
same,outcome,UISO,inactive
same,outcome,WaGa,inactive
same,outcome,C33A,inactive
same,outcome,CAOV3,inactive
same,outcome,CASKI,inactive
same,outcome,Es-2,inactive
same,outcome,HeLa,inactive
same,outcome,Hek293T,inactive
same,outcome,JEG-3,inactive
same,Potency,OV90,inactive
same,outcome,PA-1,inactive
same,outcome,SKOV3,inactive
same,outcome,Tov-21-G,inactive
same,outcome,Tov112D,inactive
same,"activity, negative = cell killing",[1]; [2],-17.9%
same,"activity, negative = cell killing",[1]; [3],-13.4%
same,"activity, negative = cell killing",[1]; [4],-18.4%
Cc1c(NC(=O)c2cccnc2)c(=O)n(-c2ccccc2)n1C,outcome,MCC-13,inactive
same,outcome,MCC-26,inactive
same,outcome,MKL-1,inactive
same,outcome,MKL-2,inactive
same,outcome,NIH3T3,inactive
same,outcome,UISO,inactive
same,outcome,WaGa,inactive
same,outcome,C33A,inactive
same,outcome,CAOV3,inactive
same,outcome,CASKI,inactive
same,outcome,Es-2,inactive
same,outcome,HeLa,inactive
same,outcome,Hek293T,inactive
same,outcome,JEG-3,inactive
same,Potency,OV90,inactive
same,outcome,PA-1,inactive
same,outcome,Tov-21-G,inactive
same,outcome,Tov112D,inactive
same,"activity, negative = cell killing",[1]; [5],-4.61%
same,"activity, negative = cell killing",[1]; [6],2.25%
same,"activity, negative = cell killing",[1]; [7],12.3%
same,"activity, negative = cell killing","[1]; at 21.3 µM (top of the series), tumour line A",-13.1%
O=C(CCBr)N1CCN(C(=O)CCBr)CC1,outcome,MCC-13,inactive
same,outcome,MCC-26,inactive
same,outcome,MKL-1,inactive
same,outcome,MKL-2,inactive
same,outcome,NIH3T3,inactive
same,outcome,UISO,inactive
same,outcome,WaGa,inactive
same,outcome,C33A,inactive
same,outcome,CAOV3,inactive
same,outcome,CASKI,inactive
same,outcome,Es-2,inactive
same,outcome,HeLa,inactive
same,outcome,Hek293T,inactive
same,outcome,JEG-3,inactive
same,Potency,OV90,inactive
same,outcome,PA-1,inactive
same,outcome,Tov-21-G,inactive
same,outcome,Tov112D,inactive
same,"activity, negative = cell killing",[1]; [2],-9.14%
same,"activity, negative = cell killing",[1]; [3],-7.7%
same,"activity, negative = cell killing",[1]; [4],-5.97%
NCC1CCC(C(=O)Oc2ccc(CCC(=O)O)cc2)CC1 (stereo not given),outcome,MCC-13,inactive
same,outcome,MCC-26,inactive
same,outcome,MKL-1,inactive
same,outcome,MKL-2,inactive
same,outcome,UISO,inactive
same,outcome,WaGa,inactive
same,outcome,C33A,inactive
same,outcome,CAOV3,inactive
same,outcome,CASKI,inactive
same,outcome,Es-2,inactive
same,outcome,HeLa,inactive
same,outcome,Hek293T,inactive
same,outcome,JEG-3,inactive
same,Potency,OV90,inactive
same,outcome,PA-1,inactive
same,outcome,SKOV3,inactive
same,outcome,Tov-21-G,inactive
same,outcome,Tov112D,inactive
same,"activity, negative = cell killing",[1]; [2],-0.713%
same,"activity, negative = cell killing",[1]; [3],-15%
same,"activity, negative = cell killing",[1]; [4],8.61%
